Experimental data as given in PubChem BioAssay (NCI).
This is part of a sample that, as a whole, favours compounds with a hit. Of some 83,000 tested, about 20% had one in any assay.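 Treatment: one concentration, 48 hours, 96-well format. Scoring: percent growth, with anything below 10 considered active.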 Values without a mark were called inactive. The source made the active and inactive calls.

Experiments:
Assay in all cases: NCI-60 one-dose screen, 48 h (100 = growth as untreated, 0 = no growth, -100 = all killed)
HCT-15 colon = settings: 10 µM unless noted
HT29 colon = settings: 10 µM unless noted
SNB-75 CNS = settings: 10 µM unless noted
SNB-19 CNS = settings: 10 µM unless noted
U251 CNS = settings: 10 µM unless noted
PC-3 prostate = settings: 10 µM unless noted
UACC-62 melanoma = settings: 10 µM unless noted
LOX IMVI melanoma = settings: 10 µM unless noted
SK-MEL-28 melanoma = settings: 10 µM unless noted
SK-MEL-2 melanoma = settings: 10 µM unless noted
EKVX NSCLC = settings: 10 µM unless noted
SN12C renal = settings: 10 µM unless noted
UO-31 renal = settings: 10 µM unless noted
TK-10 renal = settings: 10 µM unless noted
ACHN renal = settings: 10 µM unless noted
CAKI-1 renal = settings: 10 µM
A498 renal = settings: 10 µM unless noted
CCRF-CEM leukemia = settings: 10 µM unless noted
MOLT-4 leukemia = settings: 10 µM unless noted
SK-MEL-5 melanoma = settings: 10 µM unless noted

Structure (SMILES) | growth (HCT-15 colon) | growth (HT29 colon) | growth (SNB-75 CNS) | growth (SNB-19 CNS) | growth (U251 CNS) | growth (PC-3 prostate) | growth (UACC-62 melanoma) | growth (LOX IMVI melanoma) | growth (SK-MEL-28 melanoma) | growth (SK-MEL-2 melanoma) | growth (EKVX NSCLC) | growth (SN12C renal) | growth (UO-31 renal) | growth (TK-10 renal) | growth (ACHN renal) | growth (CAKI-1 renal) | growth (A498 renal) | growth (CCRF-CEM leukemia) | growth (MOLT-4 leukemia) | growth (SK-MEL-5 melanoma)
CN1CCN(Cc2ccc(NC(=O)c3cncc(C#Cc4cnc5ccc(O[C@H]6CCOC6)nn45)c3)cc2C(F)(F)F)CC1 | -49.3% (active) | -67.8% (active) | -95.9% (active) | -69.2% (active) | -85.4% (active) | -9.05% (active) | -45.3% (active) | -88.1% (active) | -80.3% (active) | -88% (active) | -69.7% (active) | -48.4% (active) | -94% (active) | -87.2% (active) | -97.1% (active) | -96.2% (active) | -92.9% (active) | 2.84% (active) | -1.92% (active) | –
COc1ccc(-c2ccc3c4c(cccc24)C(=O)N(N2C(=O)c4cccc5cccc(c45)C2=O)C3=O)cc1 | 99.1% | 99.1% | 73.4% | 96.3% | 104% | 87.7% | 96.8% | – | 106% | 111% | 89.4% | 105% | 68.6% | 134% | 96.3% | 75.2% | 100% | 96.8% | 101% | 99.6%
COc1cc(C2=NN(C(C)=O)C(c3ccc(N4CCOCC4)cc3)C2)cc(OC)c1OC (stereo not drawn) | 107% | 109% | 96% | 98.6% | 104% | 106% | 87.8% | 98.1% | 104% | 97% | 101% | 98.3% | 84% | 108% | 99.6% | 94.7% | – | 97.3% | 106% | –
CCOC(=O)C1=C(C)Nc2nc3ccccc3n2C1c1ccccc1 (stereo not drawn) | 90.8% | 97.9% | 99.1% | 97.8% | 101% | 97.7% | 85.7% | 90.4% | 109% | 102% | 94.4% | 92.9% | – | 114% | 73.7% | 90.6% | – | 94% | 97.8% | –
COc1ccc(-c2nc(SCCC(C)C)nc(N/N=C\c3ccc(O)cc3)c2C#N)cc1 | 28.2% | 107% | 77.2% | 60.1% | 29.4% | 72.4% | 93.9% | – | 95% | 104% | 93.1% | 67.6% | 76.8% | 157% | 60.9% | 78% | 92.5% | 54.7% | 64.5% | 89.2%
O=C(NNc1nc2cc(F)c(F)cc2n2cccc12)c1ncccn1 | 28.8% | 34.3% | -1.51% (active) | 25.8% | 18.3% | 32.4% | 18.3% | 16.1% | 25.7% | 34.5% | 17.3% | 23.9% | 17.7% | 48.6% | 12.7% | 18.2% | 17.7% | 12.7% | 16.6% | –
NS(=O)(=O)c1ccc(Nc2nc(N/N=C/c3ccc([N+](=O)[O-])cc3)nc(Nc3ccccc3)n2)cc1 | 86.5% | 24.6% | 45.4% | 20.4% | 18.2% | 50.2% | 45.1% | -20.6% (active) | 35.2% | 18.2% | 83.7% | 27.4% | 81.9% | 93.8% | 82.6% | 50.6% | 18.5% | 11.8% | 11.9% | –
O=C(c1ccc(O)cc1)[C@@H]1[C@@H]2CCCN2[C@@]2(C(=O)N(C(=O)c3ccc(F)cc3)c3ccccc32)[C@H]1c1ccc(F)cc1 | 86.6% | 104% | 73.5% | 93.3% | 94.3% | 78.3% | 75.4% | – | 99.2% | 110% | 83.4% | 87.3% | 60.4% | 143% | 90% | 70.1% | 82.5% | 67.2% | 68% | 95%
Cc1cc(C(=O)Nc2ccc(SC#N)cc2)c(C)o1 | 82.1% | 106% | 104% | 90.7% | 76% | 73.9% | 93.1% | -41.2% (active) | 104% | 110% | 90.4% | 70.6% | 49.3% | 101% | 100% | 81.7% | 94.4% | 28.8% | 29.7% | –
C#C[C@]1(O)CC[C@H]2[C@@H]3CC=C4c5sc(Nc6ccncc6)nc5CC[C@]4(C)[C@H]3CC[C@@]21C | -71.4% (active) | -4.61% (active) | -49.4% (active) | -36.8% (active) | 1.97% (active) | 1.86% (active) | -22.8% (active) | – | -55.1% (active) | -15% (active) | -13.7% (active) | 44.1% | -61.8% (active) | 12% | 18.8% | -19.4% (active) | -52.2% (active) | 4.46% (active) | -18.3% (active) | -83.9% (active)
Cn1cc(-c2nn3cc(-c4cccnc4)nc3s2)c2ccccc21 | 12.5% | 11.2% | 31.4% | 42.6% | 26.6% | 35.8% | 31.1% | 37.9% | 50.7% | – | 43.8% | 33.4% | 32.2% | 80.5% | 48.1% | 43.5% | 36.6% | 38% | – | –
O=C1c2c(c3c4cc(Br)ccc4[nH]c3c3ccc4ccccc4c23)C(=O)N1CCN1CCCCC1 | -60% (active) | 10.3% | 49.6% | 37.7% | -10.9% (active) | 65% | 59.5% | – | 93.5% | 112% | 81.1% | 41.1% | 48.7% | 132% | 18.5% | 31.2% | 72.7% | -0.774% (active) | -1.44% (active) | 68.3%
COc1ccc(-c2nc(SCC(C)C)nc(N/N=C\c3cccc([N+](=O)[O-])c3)c2C#N)cc1 | 46.3% | 49.9% | -11.2% (active) | 38.6% | 13% | 55.2% | 75.6% | – | 77.7% | 86.2% | 47.7% | 43.3% | -36.4% (active) | 91.4% | 8.66% (active) | 31.8% | 47.6% | 80.9% | 75.1% | 68.3%
COC[C@@]1(C)CC[C@]2(C)CC[C@]3(C)C(=CC[C@@H]4[C@@]5(C)CCCNC(C)(C)[C@@H]5CC[C@]43C)C2C1 (stereo partly drawn) | 16.1% | 23.3% | 104% | 67.5% | 35.3% | 46.4% | 64.5% | 12.6% | 66.6% | 78.1% | 76.9% | 51.6% | 90.4% | 110% | 87.1% | 71.7% | – | 47.7% | 34.1% | –
Cc1ccc(-c2cc(-c3cccc4ccccc34)n3c(n2)nc2ccccc23)cc1 | 48% | 73.4% | 46.8% | 53.5% | 48.9% | 60.3% | 43.5% | 56.6% | 77% | 105% | 78.7% | 61.2% | 37.9% | 69.1% | 24.8% | 23.1% | 52.5% | 37.5% | 4.63% (active) | –
CC(C)c1nn(-c2ccccc2)c(N2CCCCC2)c1/C=N/NC(N)=S | 70.8% | 81.4% | 61.6% | 92% | 97.9% | 82.5% | 92.5% | – | 109% | 104% | 82.1% | 89.9% | 64.5% | 113% | 87.2% | 69.2% | 66.2% | 89.7% | 83.6% | 87.5%
